Reference: PubChem BioAssay (NCI)
This is part of a sample that, as a whole, favours compounds with a hit. Of some 83,000 tested, about 20% had one in any assay.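 96-well plates, one dose, 48 hours. Percent growth reported; active if below 10.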 Unmarked numbers belong to inactive results. Activity calls are given as the source filed them.

Assays:
Test in all cases: NCI-60 one-dose screen, 48 h (100 = growth as untreated, 0 = no growth, -100 = all killed)
Settings in all cases: 10 µM unless noted
DU-145 prostate = test system: DU-145 prostate
K-562 leukemia = test system: K-562 leukemia
MALME-3M melanoma = test system: MALME-3M melanoma
MDA-MB-231 breast = test system: MDA-MB-231 breast
RXF 393 renal = test system: RXF 393 renal
SF-268 CNS = test system: SF-268 CNS
SF-295 CNS = test system: SF-295 CNS
SF-539 CNS = test system: SF-539 CNS
UACC-257 melanoma = test system: UACC-257 melanoma
M14 melanoma = test system: M14 melanoma
HCT-15 colon = test system: HCT-15 colon
HT29 colon = test system: HT29 colon
SNB-75 CNS = test system: SNB-75 CNS
SNB-19 CNS = test system: SNB-19 CNS
U251 CNS = test system: U251 CNS
PC-3 prostate = test system: PC-3 prostate
SK-MEL-5 melanoma = test system: SK-MEL-5 melanoma
UACC-62 melanoma = test system: UACC-62 melanoma
LOX IMVI melanoma = test system: LOX IMVI melanoma
SK-MEL-28 melanoma = test system: SK-MEL-28 melanoma

Row | Compound | growth (DU-145 prostate) | growth (K-562 leukemia) | growth (MALME-3M melanoma) | growth (MDA-MB-231 breast) | growth (RXF 393 renal) | growth (SF-268 CNS) | growth (SF-295 CNS) | growth (SF-539 CNS) | growth (UACC-257 melanoma) | growth (M14 melanoma) | growth (HCT-15 colon) | growth (HT29 colon) | growth (SNB-75 CNS) | growth (SNB-19 CNS) | growth (U251 CNS) | growth (PC-3 prostate) | growth (SK-MEL-5 melanoma) | growth (UACC-62 melanoma) | growth (LOX IMVI melanoma) | growth (SK-MEL-28 melanoma)
1 | O=C(CCCCCCN1CC(=O)N2[C@@H](c3ccccc3Cl)c3[nH]c4ccccc4c3C[C@H]2C1=O)NO | 77.2% | 25.7% | 21.9% | 63.1% | 61.3% | 89.9% | 80.3% | 60% | 51.7% | 49.3% | 97.5% | 57.6% | -1.06% (active) | 71.8% | 60.1% | 61.8% | 46.9% | 34% | 14.7% | 43.8%
2 | C=CCn1c(C)nc2cc(Nc3nc(N4CCCC4)nc4ccccc34)ccc21 | 73.8% | 1.94% (active) | 122% | 42% | 52.4% | 86.9% | 83.7% | 90.1% | 115% | 89.7% | 79.4% | 5.63% (active) | 83.6% | 107% | 96.6% | 98.7% | 62.4% | 113% | 2.4% (active) | 80.1%
3 | COC(=O)[C@]12CC[C@@H](C)[C@H](C)[C@@H]1C1=CC[C@@H]3[C@@]4(C)C(C=O)=C[C@@](C)(COS(C)(=O)=O)[C@@H]4C(=O)C[C@@]3(C)[C@]1(C)CC2 | 41.2% | 21.3% | 83.6% | 37.2% | 73.8% | 40.2% | 37.3% | 65.7% | 52.6% | 36.8% | 21.4% | 26.9% | 38.7% | 41.7% | 26% | 12% | 63.8% | 38.6% | 35.7% | 74.2%
4 | CCCCCCCOc1c(OC)cc(C2CC(=O)Nc3c2c(C)nn3-c2nc3ccccc3[nH]2)cc1OC (stereo not given) | 29.6% | 21% | -51.5% (active) | -66.3% (active) | -40.1% (active) | -9.44% (active) | -57.4% (active) | -88.5% (active) | 10.1% | 4.61% (active) | 0.5% (active) | -2.41% (active) | -31.5% (active) | 16.1% | -58.2% (active) | 12% | -83.7% (active) | -49.2% (active) | -89.2% (active) | -9.72% (active)
5 | COc1ccc2[nH]c(O)c(/C=c3/cc4c(c(-c5cc(OC)c(OC)c(OC)c5)n3)=Nc3ccccc3-4)c2c1 | 73.9% | 31.7% | 94.8% | 31.7% | 43.1% | 72.9% | 76.9% | 84.1% | 88.5% | 49.2% | 46.8% | 35% | 78.8% | 84.4% | 61.4% | 44.7% | 52.2% | 80.7% | 64.8% | 83.1%
6 | Fc1ccc(CNc2c3ccccc3nc3ccccc23)cc1F | 39.5% | 12.3% | 50.7% | 34.8% | 7.37% (active) | 57.2% | 29.8% | 22.1% | 65.1% | 43.1% | 18% | 13.4% | 66.2% | 32.9% | 30.3% | 35.7% | 66.2% | 60% | 12.5% | 82.4%
7 | COC(=O)[C@H](CSC)N(C)C(=O)[C@@H]1CSSC[C@@H](NC(=O)c2nc3ccccc3cc2O)C(=O)NCC(=O)N1C | 77.6% | 48.8% | 96.7% | 81.3% | 101% | 79.2% | 114% | 87.2% | 76.1% | 46.2% | 99.1% | 76.1% | 132% | 92.7% | 91.2% | 72.7% | 38% | 60% | 48.3% | 83.4%
8 | N#Cc1c(-c2ccccn2)[nH]c(=S)[nH]c1=O | 105% | 97% | 108% | 117% | 110% | 101% | 99.1% | 97.3% | 109% | 97.6% | 96.7% | 96% | 105% | 126% | 99.8% | 103% | 106% | 118% | 104% | 112%
9 | Nc1n[nH]c(-c2cc(Cl)ccc2O)c1-c1ccccc1 | 106% | 67.9% | 82.2% | 78% | 86.4% | 92.3% | 102% | 94.6% | 98.5% | 93.8% | 78.5% | 102% | 86% | 102% | 89.2% | 81% | 92.2% | 66.6% | 79.6% | 122%
10 | CCOC(=O)/C=C/c1cc2cc(-c3csc4ccccc34)ccc2[nH]1 | 89.5% | 25.4% | 76.9% | 56.9% | 83.4% | 74.8% | 64.6% | 77.6% | 69.5% | 68.1% | 56.8% | 21.9% | 97.5% | 101% | 78.2% | 62% | 87.6% | 67.5% | 64.7% | 104%
11 | C=C(C)[C@@H]1CC[C@]2(C)[C@H](CC=C3[C@@H]4CC(C)(C)CC[C@]4(C(N)=O)CC[C@]32C)[C@@]1(C)CCC#N | 42.1% | 15.9% | 10.4% | 38.6% | 2.74% (active) | 45.6% | 38.5% | 35.7% | 17.5% | 44.7% | 14.8% | 39.3% | 29.3% | 47.7% | 30.6% | -0.165% (active) | -2.59% (active) | 15.7% | 36.9% | 45.8%
12 | CC(CN1CCCCC1)C(=O)c1ccccc1 (stereo not given) | 104% | 101% | 107% | 99.7% | 112% | 99.9% | 101% | 92.1% | 103% | 98.3% | 107% | 101% | 101% | 101% | 101% | 95.4% | 102% | 104% | 98.3% | 106%
13 | CC/C=C/C/C=C/C/C=C/C/C=C/C/C=C/C/C=C/CCC(=O)Nc1ccn([C@@H]2O[C@H](CO)[C@@H](O)C2(F)F)c(=O)n1 | 13.8% | 38.4% | 64.3% | 54.9% | 24.9% | 19.1% | 16.2% | 7.06% (active) | 48.2% | -22.7% (active) | 41.7% | 36.4% | 37.4% | 7.11% (active) | 22.4% | 41% | 31.3% | -12.3% (active) | -49.9% (active) | 74.9%
14 | O=C1CC(N2C(=O)/C(=C/C(Cl)=C\c3ccc([N+](=O)[O-])cc3)SC2=S)C(=O)N1c1ccc(O)cc1 (stereo not given) | 0.996% (active) | 6.6% (active) | -39% (active) | -10.3% (active) | -70.5% (active) | 5.72% (active) | -37.2% (active) | -28.8% (active) | -5.88% (active) | -7.42% (active) | -38.2% (active) | -16.7% (active) | 14.9% | -9.69% (active) | -39.5% (active) | 5.02% (active) | -39.1% (active) | -63.2% (active) | -83.7% (active) | -34% (active)
15 | O=C(COc1ccc(/C=C2\Oc3ccccc3C2=O)cc1)Nc1nc2ccccc2s1 | -74.8% (active) | 27.9% | 24.5% | 44.8% | 14.2% | 13.4% | 628% | -88.3% (active) | 110% | 95.4% | 98.2% | 93.2% | -16.2% (active) | 92.4% | 4.73% (active) | 13.7% | 95.6% | 82.4% | -71.7% (active) | 137%
